Data on 40 molecules can be found in PubChem BioAssay (NCI).

This is part of a sample that, as a whole, favours compounds with a hit. Of some 79,000 tested, about 15% had one in any assay. Active and inactive are the calls of the source. Cut-off read from the data, not from the text of the source: active = growth inhibition above about 70%; inactive = the rest. Where a SMILES comes first, the peptide text is derived from it. Bridges are numbered along the chain shown (N, C = ends). Roman numbers before positions name the chains, in order. The star is where a group is joined. Cbz = O=C(OCc1ccccc1)*

The nature of one test: NCI Yeast Anticancer Drug Screen. Data for the cln2 rad14 strain (AID 165).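 Note: 0% = growth equal to vehicle treated cultures.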 Conditions: S. cerevisiae cln2 rad14 strain, at 50.0 µM, stronger effect = higher value. In outline:
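Yeast carrying cln2 and rad14 alterations (cell cycle control and DNA damage repair) were exposed to compounds. Growth inhibition was measured against vehicle-treated controls.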
For the molecule `C/C(=N\Nc1cc(C)nc2cc3c(cc12)OCO3)c1cn(C)n(-c2ccccc2)c1=O`, the growth inhibition is 34.9% (inactive).
The same measure, in the same setting: in the case of `[Cu+2].[Cu+2].c1ccc2c(c1)-c1nc-2nc2[n-]c(nc3nc(nc4[n-]c(n1)c1ccccc41)-c1ccccc1-3)c1cc3c4nc5nc(nc6[n-]c(nc7nc(nc([n-]4)c3cc21)-c1ccccc1-7)c1ccccc61)-c1ccccc1-5` it was -40.3% (inactive); in that of `O=C(CC(c1ccccc1)C(Br)[N+](=O)[O-])c1ccccc1` (stereo not given), -9.9% (inactive).
On to `Cc1c(-c2ccccc2)c(=O)oc2cc(O)ccc12`, for which the growth inhibition is -49.2% (inactive).
Still for that read-out and setting: the result for `COC(=O)NC1CC/C=C\CCC1I` (stereo not given) reads 12.9% (inactive).
Same read-out and setting: the result for `CC(C)C(NC(=O)C(CSSCC(NC(=O)OCc1ccccc1)C(=O)NC(C(=O)O)C(C)C)NC(=O)OCc1ccccc1)C(=O)O` (stereo not drawn) (I: Cbz-Cys-Val-OH / II: Cbz-Cys-Val-OH; disulfide I:1-II:1; configuration not given here) reads -3.25% (inactive); that for `O=C(O)c1n[nH]c2ccccc12`, 5.6% (inactive).
Same read-out and setting: the result for `OCC1OC(O)CC1O` (stereo not given) reads 9.05% (inactive).
Take `CC1(C(=O)O)CCCC1C(CCC(=O)O)C(=O)O` (stereo not given): the growth inhibition was -19.6% (inactive).
Same read-out and setting: in the case of `Cc1cc(Cl)c2ccc(Cl)c(C)c2n1` it was -11.1% (inactive); in that of `C/C(=N\NC(=O)c1ccncc1)c1ccccc1Cl`, -13.3% (inactive); in that of `O=C(O)[C@H](c1ccccc1)[C@@H](C(=O)O)c1ccccc1`, -3.35% (inactive).
In the case of `CC(=O)Nc1cc(F)c(N=Nc2ccc([N+](=O)[O-])cc2)c(F)c1`, the growth inhibition was -38.2% (inactive).
Turning to `O=[N+]([O-])c1ccc(Oc2ccc(S(=O)(=O)O)cc2)cc1`, the growth inhibition was 7.4% (inactive).
On the same count and under the same terms, the result for `COc1ccc(NC(=S)NN)cc1` reads -6% (inactive); that for `O=S(=O)([N-]c1nc2ccccc2nc1-[n+]1ccccc1)c1ccccc1`, -7.25% (inactive).
The same measure, in the same setting: the result for `ClCCOCc1ccc(Cl)cc1Cl` reads 0.7% (inactive).
The same measure, in the same setting: in the case of `Cc1ccc(Nc2nc(NS(=O)(=O)c3cc(C)c(Cl)cc3S)n(C)n2)cc1` it was -7.1% (inactive).
For the molecule `CC(c1ccccc1)/[N+]([O-])=C/c1ccccc1` (stereo not given), the growth inhibition is -6.7% (inactive).
The same measure, in the same setting: the result for `COCCOC(=O)c1ccccc1O` reads 2.95% (inactive).
The same measure, in the same setting: the result for `COCn1c(C)c(C)c2c(=O)oc(=O)[nH]c21` reads -11.3% (inactive); that for `C=CCC(OC(C)=O)c1cccc(OC)c1OC` (stereo not given), -48.7% (inactive); that for `c1ccc(CN2COc3c(ccc4c5c(ccc34)CN(Cc3ccccc3)CO5)C2)cc1`, -14.1% (inactive).
Same read-out and setting: the result for `Cc1ccc(NC(=O)/C(Cc2nc3ccc([N+](=O)[O-])cc3[nH]c2=O)=N\NC(=O)C[n+]2ccccc2)c(C)c1` reads 14.9% (inactive); that for `Nc1ccc(C(=O)N/N=C/C=C/c2ccccc2)cc1`, -5.8% (inactive); that for `COC1OC2COC(c3ccccc3)OC2C(OC(=O)c2ccc([N+](=O)[O-])cc2)C1OS(=O)(=O)c1ccc(C)cc1` (stereo not given), 25.1% (inactive).
Regarding `C1CCC2(CC1)OCCO2`, the growth inhibition is 1.3% (inactive).
Same read-out and setting: in the case of `C/C(=N\NC(N)=S)c1cc(C)c(C)cc1C` it was 17.2% (inactive); in that of `Cc1ccc(Nc2ccc(Nc3ccc(C)cc3)c3c2C(=O)c2ccccc2C3=O)cc1`, 5% (inactive).
Same read-out and setting: the result for `O=C1C=C(CCC2=CC(=O)c3ccccc3C2=O)C(=O)c2ccccc21` reads -10.9% (inactive); that for `CC(=O)c1sc2c(c1OC(=O)c1cccs1)c(=O)n(-c1ccccc1)c(=S)n2-c1ccccc1`, -15.1% (inactive).
The same measure, in the same setting: in the case of `c1ccc(-c2cnn3c(-c4ccccc4)cnnc23)cc1` it was 2.8% (inactive).
With `CC(C)NCC(C)(C)[N+](=O)[O-]`, the growth inhibition is -4.1% (inactive).
With `O=[N+]([O-])c1ccc(N=C/C=C/Nc2ccc([N+](=O)[O-])cc2)cc1`, the growth inhibition was -8.6% (inactive).
On to `Cc1cc2c(cc1C)C(=O)c1ccccc1C2=O`, for which the growth inhibition was -6.7% (inactive).
Still for that read-out and setting: in the case of `O=C(c1nc2ccc([N+](=O)[O-])cc2[nH]c1=O)C(O)c1ccc([N+](=O)[O-])cc1` (stereo not given) it was 10.1% (inactive); in that of `O=C(/C=C/c1ccc2c(c1)OCO2)NCc1ccco1`, -5.8% (inactive); in that of `CC1=CC(=O)N2CCN=C2S1`, -20.6% (inactive).
Same read-out and setting: the result for `CCOc1ccc(/C(Cl)=C(\C=O)c2ccc(OC)c(OC)c2)cc1OCC` reads -2.2% (inactive); that for `COC(=O)[C@@]1(NC(=O)C(CC(=O)OC(C)(C)C)NC(=O)OC(C)(C)C)C[C@H]1C` (stereo not given in full), 6.15% (inactive).

Another test can be described thus: NCI Yeast Anticancer Drug Screen. Data for the bub3 strain (AID 167). Conditions: S. cerevisiae bub3 mutant strain, at 50.0 µM, stronger effect = higher value. The procedure, abridged:
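Inhibition values come from growth of compound-treated mutant yeast normalised to vehicle-treated controls.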
Regarding `C/C(=N\Nc1cc(C)nc2cc3c(cc12)OCO3)c1cn(C)n(-c2ccccc2)c1=O`, the growth inhibition was 12.4% (inactive).
The same measure, in the same setting: in the case of `[Cu+2].[Cu+2].c1ccc2c(c1)-c1nc-2nc2[n-]c(nc3nc(nc4[n-]c(n1)c1ccccc41)-c1ccccc1-3)c1cc3c4nc5nc(nc6[n-]c(nc7nc(nc([n-]4)c3cc21)-c1ccccc1-7)c1ccccc61)-c1ccccc1-5` it was -11.1% (inactive).
On the same count and under the same terms, the result for `O=C(CC(c1ccccc1)C(Br)[N+](=O)[O-])c1ccccc1` (stereo not given) reads 40% (inactive); that for `Cc1c(-c2ccccc2)c(=O)oc2cc(O)ccc12`, 17.5% (inactive).
Take `COC(=O)NC1CC/C=C\CCC1I` (stereo not given): the growth inhibition was 22.9% (inactive).
Still for that read-out and setting: in the case of `CC(C)C(NC(=O)C(CSSCC(NC(=O)OCc1ccccc1)C(=O)NC(C(=O)O)C(C)C)NC(=O)OCc1ccccc1)C(=O)O` (stereo not drawn) (I: Cbz-Cys-Val-OH / II: Cbz-Cys-Val-OH; disulfide I:1-II:1; configuration not given here) it was -1% (inactive); in that of `O=C(O)c1n[nH]c2ccccc12`, -5.7% (inactive); in that of `OCC1OC(O)CC1O` (stereo not given), -5.75% (inactive).
Still for that read-out and setting: in the case of `CC1(C(=O)O)CCCC1C(CCC(=O)O)C(=O)O` (stereo not given) it was -6.9% (inactive); in that of `Cc1cc(Cl)c2ccc(Cl)c(C)c2n1`, 5.4% (inactive); in that of `C/C(=N\NC(=O)c1ccncc1)c1ccccc1Cl`, -75.8% (inactive).
Same read-out and setting: the result for `O=C(O)[C@H](c1ccccc1)[C@@H](C(=O)O)c1ccccc1` reads -53.8% (inactive); that for `CC(=O)Nc1cc(F)c(N=Nc2ccc([N+](=O)[O-])cc2)c(F)c1`, -28.1% (inactive); that for `O=[N+]([O-])c1ccc(Oc2ccc(S(=O)(=O)O)cc2)cc1`, 6.6% (inactive).
Take `COc1ccc(NC(=S)NN)cc1`: the growth inhibition was 13.9% (inactive).
Same read-out and setting: the result for `O=S(=O)([N-]c1nc2ccccc2nc1-[n+]1ccccc1)c1ccccc1` reads -2.2% (inactive).
For `ClCCOCc1ccc(Cl)cc1Cl`, the growth inhibition was -3.7% (inactive).
The same measure, in the same setting: in the case of `Cc1ccc(Nc2nc(NS(=O)(=O)c3cc(C)c(Cl)cc3S)n(C)n2)cc1` it was -32.9% (inactive).
Take `CC(c1ccccc1)/[N+]([O-])=C/c1ccccc1` (stereo not given): the growth inhibition was -57.2% (inactive).
For the molecule `COCCOC(=O)c1ccccc1O`, the growth inhibition is -13.2% (inactive).
On the same count and under the same terms, in the case of `COCn1c(C)c(C)c2c(=O)oc(=O)[nH]c21` it was 16.6% (inactive); in that of `C=CCC(OC(C)=O)c1cccc(OC)c1OC` (stereo not given), -3.25% (inactive).
Still for that read-out and setting: in the case of `c1ccc(CN2COc3c(ccc4c5c(ccc34)CN(Cc3ccccc3)CO5)C2)cc1` it was -19.9% (inactive); in that of `Cc1ccc(NC(=O)/C(Cc2nc3ccc([N+](=O)[O-])cc3[nH]c2=O)=N\NC(=O)C[n+]2ccccc2)c(C)c1`, 15.3% (inactive).
Still for that read-out and setting: in the case of `Nc1ccc(C(=O)N/N=C/C=C/c2ccccc2)cc1` it was 30.4% (inactive); in that of `COC1OC2COC(c3ccccc3)OC2C(OC(=O)c2ccc([N+](=O)[O-])cc2)C1OS(=O)(=O)c1ccc(C)cc1` (stereo not given), 0.7% (inactive); in that of `C1CCC2(CC1)OCCO2`, -7.85% (inactive).
On to `C/C(=N\NC(N)=S)c1cc(C)c(C)cc1C`, for which the growth inhibition is -7.95% (inactive).
The same measure, in the same setting: in the case of `Cc1ccc(Nc2ccc(Nc3ccc(C)cc3)c3c2C(=O)c2ccccc2C3=O)cc1` it was -8.2% (inactive); in that of `O=C1C=C(CCC2=CC(=O)c3ccccc3C2=O)C(=O)c2ccccc21`, -26.5% (inactive).
`CC(=O)c1sc2c(c1OC(=O)c1cccs1)c(=O)n(-c1ccccc1)c(=S)n2-c1ccccc1`: the growth inhibition is 23.4% (inactive).
The same measure, in the same setting: the result for `c1ccc(-c2cnn3c(-c4ccccc4)cnnc23)cc1` reads 2.8% (inactive).
As to `CC(C)NCC(C)(C)[N+](=O)[O-]`, the growth inhibition is 3.3% (inactive).
Same read-out and setting: the result for `O=[N+]([O-])c1ccc(N=C/C=C/Nc2ccc([N+](=O)[O-])cc2)cc1` reads 6.3% (inactive).
For the molecule `Cc1cc2c(cc1C)C(=O)c1ccccc1C2=O`, the growth inhibition was -30.7% (inactive).
Same read-out and setting: in the case of `O=C(c1nc2ccc([N+](=O)[O-])cc2[nH]c1=O)C(O)c1ccc([N+](=O)[O-])cc1` (stereo not given) it was -25.4% (inactive).
Still for that read-out and setting: the result for `O=C(/C=C/c1ccc2c(c1)OCO2)NCc1ccco1` reads -14.4% (inactive); that for `CC1=CC(=O)N2CCN=C2S1`, -3% (inactive).
Same read-out and setting: the result for `CCOc1ccc(/C(Cl)=C(\C=O)c2ccc(OC)c(OC)c2)cc1OCC` reads -3.6% (inactive).
For the molecule `COC(=O)[C@@]1(NC(=O)C(CC(=O)OC(C)(C)C)NC(=O)OC(C)(C)C)C[C@H]1C` (stereo not given in full), the growth inhibition is -3.25% (inactive).
